This is an account of results in PubChem BioAssay (NCATS).

Each structure is given as a SMILES string. Values joined by “and” are separate entries in the source; they are usually repeats but may differ in a detail not shown here. Equal values may be shown once.

A short description of the assay: qHTS profiling of the MIPE4 collection as inhibitors of Plasmodium falciparum (DD2) proliferation (Rep 2) (AID 743346). Particulars: P. falciparum Dd2 in erythrocytes, SYBR Green DNA, 72 h; at 28.5 µM unless noted. From the text:
Plasmodium falciparum is a virulent malarial parasite that kills 1-2 million people worldwide each year. Transmitted by mosquitoes, the sporozoite form of the parasite enters the blood stream to infect hepatocytes, where they become merozoites that infect red blood cells (erythrocytes). Within erythrocytes, merozoites begin a […] cycle of growth and division, after which the parasite is released to infect new red blood cells. Gametocytes, which form within erythrocytes as well, circulate in the bloodstream and are ingested by the mosquito, thereby completing the life cycle. To profile malarial isolates for differential chemical responses and to identify inhibitors of malarial growth, an assay that measures P. falciparum growth and replication within erythrocytes was employed. This assay uses a DNA binding fluorescent dye (SYBR Green) to detect parasite DNA following cell lysis. Because mature erythrocytes lack DNA, only Plasmodium-derived DNA is detected.
The SYBR Green viability assay was adapted from a method described previously (Plouffe et al., 2008). For screening 3 ul culture medium was dispensed into 1536 well black clear bottom plates (Aurora Biotechnologies) using a Multidrop Combi (Thermo Fisher Scientific Inc.), 23 nL compounds in DMSO were added by a pin tool (Kalypsys), and 5 ul of erythrocytes infected with P. falciparum (0.3% parasitemia, 2.5% hematocrit final concentration) were added. The plates were incubated at 37 C in a humidified incubator in 5% CO2 for 72 h, and 2 ul lysis buffer (20 mM Tris HCl, 10 mM EDTA, 0.16% saponin, 1.6% triton X, 10X SYBR Green I supplied as 10,000X […] by Invitrogen) was added to each well. The plates were mixed for 25 sec with gentle shaking and incubated overnight at room temperature in the dark. The following morning, fluorescence intensity at 485(14) nm excitation and 535(25) nm emission wavelengths was measured on an EnVision (Perkin Elmer) plate reader. Plate reads were normalized relative to the control inhibitor (0.29 uM artemisinin) and vehicle (DMSO) wells present on each plate and then corrected by an algorithm using vehicle-only control plates at the beginning and end of the compound plate stack.
On to `COc1nc(C)nc(Cl)c1NC1=NCCN1`, for which the parasite growth, % of control (lower = inhibition) stood at 92.6%. Regarding `COC(=O)Nc1nc2ccc(C(=O)c3cccs3)cc2[nH]1`, the parasite growth, % of control (lower = inhibition) was 91.6%. Consider `COc1ccc2c(c1)c(CC(=O)O)c(C)n2C(=O)c1ccc(Cl)cc1`, for which the parasite growth, % of control (lower = inhibition) was found to be 127%.

Regarding `CN1CCC(=C2c3ccccc3CC(=O)c3sccc32)CC1`, the parasite growth, % of control (lower = inhibition) worked out at 40.5%.

For `COc1cc2nc(N3CCN(C(=O)c4ccco4)CC3)nc(N)c2cc1OC`, the parasite growth, % of control (lower = inhibition) came to 8.89%. For the compound `O=C(Nc1ccc([N+](=O)[O-])cc1Cl)c1cc(Cl)ccc1O`, the parasite growth, % of control (lower = inhibition) worked out at 6.93%.

With `C[C@@H]1CC(=O)NN=C1c1ccc(NN=C(C#N)C#N)cc1`, the parasite growth, % of control (lower = inhibition) came out at 33.2%. Next, `COc1cc2nc(N(C)CCCNC(=O)C3CCCO3)nc(N)c2cc1OC` (stereo not given): 63%; `Nc1nnc(-c2cccc(Cl)c2Cl)c(N)n1`: 104%; `CNCCCC12CCC(c3ccccc31)c1ccccc12`: 21.9%.

Consider `NCCCCCC(=O)O`, for which the parasite growth, % of control (lower = inhibition) is 118%. `CC(CCc1ccc(O)cc1)NCCc1ccc(O)c(O)c1` (stereo not given): the parasite growth, % of control (lower = inhibition) was found to be 62.7%. Turning to `Clc1ccc(C(c2ccccc2Cl)C(Cl)Cl)cc1` (stereo not given), the parasite growth, % of control (lower = inhibition) came out at 54.8%. With `Cc1cc(C(C)(C)C)c(O)c(C)c1CC1=NCCN1`, the parasite growth, % of control (lower = inhibition) is 68.6%.

On to `Cn1ccc2cc3c(cc21)CCN3C(=O)Nc1cccnc1`, for which the parasite growth, % of control (lower = inhibition) came to 13.8%. Turning to `CC(C)NCC(O)c1ccc(O)c(O)c1` (stereo not given), the parasite growth, % of control (lower = inhibition) amounted to 9.11%.

For the compound `CC1(C)O[C@H]2CC(=O)OC[C@]23[C@H]2CC[C@@]4(C)[C@H](c5ccoc5)OC(=O)[C@H]5O[C@]54[C@]2(C)C(=O)C[C@@H]13`, the parasite growth, % of control (lower = inhibition) came to 82%. For the compound `CS(=O)(=O)Nc1ccc([N+](=O)[O-])cc1Oc1ccccc1`, the parasite growth, % of control (lower = inhibition) came out at 84.4%.

Take `O=C(c1ccc(OCCN2CCCCC2)cc1)c1c(-c2ccc(O)cc2)sc2cc(O)ccc12`: the parasite growth, % of control (lower = inhibition) worked out at 20.8%.

Consider `Nc1c2c(nc3ccccc13)CCCC2`, for which the parasite growth, % of control (lower = inhibition) amounted to 10.3%. Next, `Cc1cnc(C(=O)NCCc2ccc(S(=O)(=O)NC(=O)NC3CCCCC3)cc2)cn1`: 9.38%; `COc1ccc2[nH]cc(CCNC(C)=O)c2c1`: 89.3% and 83%. For the compound `CN1CCC(=C2c3ccccc3C=Cc3ccccc32)CC1`, the parasite growth, % of control (lower = inhibition) came to 35.3%.

Turning to `Clc1ccc2nsnc2c1NC1=NCCN1`, the parasite growth, % of control (lower = inhibition) came to 45.7%. Turning to `CCc1cccc2c3c([nH]c12)C(CC)(CC(=O)O)OCC3` (stereo not given), the parasite growth, % of control (lower = inhibition) is 85%. Next, `CC(=O)OCC(CCn1cnc2cnc(N)nc21)COC(C)=O`: 91.8%.

Regarding `CC(COc1ccccc1)N(CCCl)Cc1ccccc1` (stereo not given), the parasite growth, % of control (lower = inhibition) is 27%. Next, `CS(=O)(=O)CCNCc1ccc(-c2ccc3ncnc(Nc4ccc(OCc5cccc(F)c5)c(Cl)c4)c3c2)o1`: 51.8%; `NS(=O)(=O)c1cc2c(cc1Cl)NCNS2(=O)=O`: 39.6%. In the case of `Cc1ccccc1N1C(=O)c2cc(S(N)(=O)=O)c(Cl)cc2NC1C` (stereo not given), the parasite growth, % of control (lower = inhibition) worked out at 83.2%. With `COc1ccccc1OCCNCC(O)COc1cccc2[nH]c3ccccc3c12` (stereo not given), the parasite growth, % of control (lower = inhibition) came out at 20.7%. The value for `CN1CCN2c3ccccc3Cc3ccccc3C2C1` (stereo not given) was 44.9%.

Turning to `Cn1c(=O)c2c(ncn2C)n(C)c1=O`, the parasite growth, % of control (lower = inhibition) stood at 81.8%.

As to `COc1ccccc1OCC(O)CN1CCN(CC(=O)Nc2c(C)cccc2C)CC1` (stereo not given), the parasite growth, % of control (lower = inhibition) came to 193%.

For `CC(C)(C)C(=O)Oc1ccc(S(=O)(=O)Nc2ccccc2C(=O)NCC(=O)O)cc1`, the parasite growth, % of control (lower = inhibition) was found to be 91.4%.

In the case of `CC1COc2c(N3CCN(C)CC3)c(F)cc3c(=O)c(C(=O)O)cn1c23` (stereo not given), the parasite growth, % of control (lower = inhibition) was found to be 76.4%. Turning to `CN1C(C(=O)Nc2ccccn2)=C(O)c2ccccc2S1(=O)=O`, the parasite growth, % of control (lower = inhibition) is 136%. Next, `CN(C)c1nc(N(C)C)nc(N(C)C)n1`: 104%.

Regarding `Cc1cn([C@H]2C[C@H](N=[N+]=[N-])[C@@H](CO)O2)c(=O)[nH]c1=O`, the parasite growth, % of control (lower = inhibition) came out at 117%.

For the compound `NCCc1cnc[nH]1`, the parasite growth, % of control (lower = inhibition) came to 109%.
